Results taken from the supplement of paper PMC12494721.
Structures can show the parent of a compound that is named as a salt. Values without a mark were called inactive.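 How the source made its calls: for the amine columns active = adjusted P below 0.05 in both replicates with a change the same way and a mean fold change under 0.8 or over 1.25; inactive = the rest.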

What follows are compounds tested on Ruminococcus gnavus DSM 108212 (assay: fold change of Tryptamine concentration vs plate DMSO controls (fold change (ratio)); higher = more amine produced, active = hit call of the paper (significant change in both replicates, either direction)). Conditions: incubation time: 27 h, anaerobic, 37 °C.
In short: (§1)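 Using LC–triple-quadrupole MS with dynamic MRM, amines were quantified against external calibration curves and corrected for drift within each batch. Samples were whole anaerobic mGAM cultures of four gut strains, grown 27 h at 37 °C from OD 0.1 before 1:1 dilution, extracted with cold acetonitrile/methanol containing 0.1% formic acid and centrifuged. Compounds were present at 20 µM final (sweeteners at 50 µM final). The numbers are fold changes versus plate DMSO controls, each the mean of 2 biological replicates.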

| Compound | fold change of Tryptamine concentration |
| --- | --- |
| CN1CCc2c(c3ccccc3n2Cc2ccccc2)C1 [Mebhydroline 1,5-naphtalenedisulfonate] (20 µM) | 0.911 |
| C=C1/C(=C\C=C2/CCC[C@]3(C)[C@@H]([C@H](C)/C=C/[C@@H](O)C4CC4)CC[C@@H]23)C[C@@H](O)C[C@@H]1O [Calcipotriene] (20 µM) | 1.01 |
| Cc1nc(=O)c2cc(CN(C)c3ccc(C(=O)N[C@@H](CCC(=O)O)C(=O)O)s3)ccc2[nH]1 [Raltitrexed] (20 µM) | 1.06 |
| Cc1cn[nH]c1 [Fomepizole] (20 µM) | 1.01 |
| CC[C@@H]1C(=O)OC[C@@H]1Cc1cncn1C [Pilocarpine nitrate] (20 µM) | 1.01 |
| C=C(CC)C(=O)c1ccc(OCC(=O)O)c(Cl)c1Cl [Ethacrynic acid] (20 µM) | 0.941 |
| Cc1cccc(C)c1OCC(=O)N[C@@H](Cc1ccccc1)[C@@H](O)C[C@H](Cc1ccccc1)NC(=O)[C@H](C(C)C)N1CCCNC1=O [Lopinavir] (20 µM) | 0.986 |
| OCCN1C[C@H](O)[C@@H](O)[C@H](O)[C@H]1CO [Miglitol] (20 µM) | 1.02 |
| CCOc1ccccc1OCC1CNCCO1 (stereo unspecified) [Viloxazine hydrochloride] (20 µM) | 0.572 (active) |
| CC[C@@]1(O)C(=O)OCc2c1cc1n(c2=O)Cc2cc3c(CN(C)C)c(O)ccc3nc2-1 [Topotecan] (20 µM) | 0.998 |
| CC(C)N1CCN(c2ccc(OCC3COC(Cn4cncn4)(c4ccc(Cl)cc4Cl)O3)cc2)CC1 (stereo unspecified) [Terconazole] (20 µM) | 1 |
| CN1CCN(c2c(F)cc3c(=O)c(C(=O)O)cn4c3c2OCN4C)CC1 [Marbofloxacin] (20 µM) | 0.992 |
| O=C(O)c1cc(=O)[nH]c(=O)[nH]1 [Orotic acid] (20 µM) | 0.967 |
| c1ccc2c(c1)Cc1ccccc1-2 [Fluorene] (20 µM) | 1 |
| Oc1c(Br)cc(Br)c2cccnc12 [Broxyquinoline] (20 µM) | 0.562 (active) |
| CCC[C@@H]1C[C@@H](C(=O)N[C@@H]([C@H]2O[C@H](SC)[C@H](O)[C@@H](O)[C@H]2O)[C@H](C)Cl)N(C)C1 [Clindamycin hydrochloride] (20 µM) | 0.136 (active) |
| COC(=O)Nc1nc2cc(Sc3ccccc3)ccc2[nH]1 [Fenbendazole] (20 µM) | 1 |
| CN(c1nccc(=O)[nH]1)C1CCN(c2nc3ccccc3n2Cc2ccc(F)cc2)CC1 [Mizolastine] (20 µM) | 0.973 |
| CC[N+](C)(C)c1cccc(O)c1 [Edrophonium chloride] (20 µM) | 1.14 |
| CC[C@@H]([C@H](C)O)n1ncn(-c2ccc(N3CCN(c4ccc(OC[C@@H]5CO[C@@](Cn6cncn6)(c6ccc(F)cc6F)C5)cc4)CC3)cc2)c1=O [Posaconazole hydrate] (20 µM) | 1 |
| COCC1=C(C(=O)OC(C)OC(=O)OC(C)C)N2C(=O)[C@@H](NC(=O)/C(=N\OC)c3csc(N)n3)[C@H]2SC1 (stereo partly specified) [Cefpodoxime proxetil] (20 µM) | 0.622 |
| O=c1n(CCCN2CCN(c3cccc(Cl)c3)CC2)nc2ccccn12 [Trazodone hydrochloride] (20 µM) | 0.809 |
| CC1=C(C(=O)O)N2C(=O)[C@@H](NC(=O)[C@H](N)c3ccccc3)[C@H]2SC1 [Cephalexin monohydrate] (20 µM) | 1.1 |
| CCCSc1nc(N[C@@H]2C[C@H]2c2ccc(F)c(F)c2)c2nnn([C@@H]3C[C@H](OCCO)[C@@H](O)[C@H]3O)c2n1 [Ticagrelor] (20 µM) | 0.748 (active) |
| Cc1cc(NS(=O)(=O)c2ccc(N)cc2)nc(C)n1 [Sulfisomidine] (20 µM) | 1.04 |
| CN1CCN(C(c2ccccc2)c2ccc(Cl)cc2)CC1 (stereo unspecified) [Chlorcyclizine hydrochloride] (20 µM) | 0.89 |
| OC[C@H](O)C(O)[C@@H](O)CO [L-Arabinitol] (50 µM) | 0.939 |
| CC(C)COC(=O)OCN1C(=O)CN(CCN2CC(=O)N(COC(=O)OCC(C)C)C(=O)C2)CC1=O [Sobuzoxane] (20 µM) | 1.03 |
| CCCNC(=O)NS(=O)(=O)c1ccc(Cl)cc1 [Chlorpropamide] (20 µM) | 1.13 |

What follows are compounds tested on Escherichia coli IAI1 (assay: fold change of Putrescine concentration vs plate DMSO controls (fold change (ratio)); higher = more amine produced, active = hit call of the paper (significant change in both replicates, either direction)). Conditions: incubation time: 27 h, anaerobic, 37 °C.
In short: as §1

| Compound | fold change of Putrescine concentration |
| --- | --- |
| Nc1nc(CC(=O)Nc2ccc(CCNC[C@H](O)c3ccccc3)cc2)cs1 [Mirabegron] (20 µM) | 0.977 |
| CS(=O)(=O)OCCCCOS(C)(=O)=O [Busulfan] (20 µM) | 1.08 |
| CCN(CC)CCOC(=O)C(Cc1cccc2ccccc12)CC1CCCO1 (stereo unspecified) [Nafronyl oxalate] (20 µM) | 1.01 |
| C[C@H]1O[C@@H](O[C@H]2[C@@H](O)C[C@H](O[C@H]3[C@@H](O)C[C@H](O[C@H]4CC[C@@]5(C)[C@H](CC[C@@H]6[C@@H]5C[C@@H](O)[C@]5(C)[C@@H](C7=CC(=O)OC7)CC[C@]65O)C4)O[C@@H]3C)O[C@@H]2C)C[C@H](O)[C@@H]1O [Digoxin] (20 µM) | 1.01 |
| COc1cc(N)c(Cl)cc1C(=O)NC1CCN(CCCOc2ccc(F)cc2)CC1OC (stereo unspecified) [Cisapride] (20 µM) | 1 |
| O=C(O[C@@H]1C[C@@H]2C[C@H]3C[C@H](C1)N2CC3=O)c1c[nH]c2ccccc12 [Dolasetron mesilate] (20 µM) | 0.942 |
| Cc1oncc1C(=O)Nc1ccc(C(F)(F)F)cc1 [Leflunomide] (20 µM) | 1.01 |
| CC(C)Cn1cnc2c(N)nc3ccccc3c21 [Imiquimod] (20 µM) | 0.988 |
| Clc1ccc2c(c1)C(N1CCNCC1)=Nc1ccccc1O2 [Amoxapine] (20 µM) | 0.994 |
| CCCCCN(C)CCC(O)(P(=O)(O)O)P(=O)(O)O [Ibandronate sodium] (20 µM) | 1 |
| CN1CCc2c(c3ccccc3n2Cc2ccccc2)C1 [Mebhydroline 1,5-naphtalenedisulfonate] (20 µM) | 0.987 |
| C=C1/C(=C\C=C2/CCC[C@]3(C)[C@@H]([C@H](C)/C=C/[C@@H](O)C4CC4)CC[C@@H]23)C[C@@H](O)C[C@@H]1O [Calcipotriene] (20 µM) | 1.01 |
| Cc1nc(=O)c2cc(CN(C)c3ccc(C(=O)N[C@@H](CCC(=O)O)C(=O)O)s3)ccc2[nH]1 [Raltitrexed] (20 µM) | 0.924 |
| Cc1cn[nH]c1 [Fomepizole] (20 µM) | 0.999 |
| CC[C@@H]1C(=O)OC[C@@H]1Cc1cncn1C [Pilocarpine nitrate] (20 µM) | 1.02 |
| C=C(CC)C(=O)c1ccc(OCC(=O)O)c(Cl)c1Cl [Ethacrynic acid] (20 µM) | 0.972 |

| Compound | fold change of Putrescine concentration |
| --- | --- |
| Cc1cccc(C)c1OCC(=O)N[C@@H](Cc1ccccc1)[C@@H](O)C[C@H](Cc1ccccc1)NC(=O)[C@H](C(C)C)N1CCCNC1=O [Lopinavir] (20 µM) | 0.989 |
| OCCN1C[C@H](O)[C@@H](O)[C@H](O)[C@H]1CO [Miglitol] (20 µM) | 1 |
| CCOc1ccccc1OCC1CNCCO1 (stereo unspecified) [Viloxazine hydrochloride] (20 µM) | 1.06 |
| CC[C@@]1(O)C(=O)OCc2c1cc1n(c2=O)Cc2cc3c(CN(C)C)c(O)ccc3nc2-1 [Topotecan] (20 µM) | 1.01 |
| CC(C)N1CCN(c2ccc(OCC3COC(Cn4cncn4)(c4ccc(Cl)cc4Cl)O3)cc2)CC1 (stereo unspecified) [Terconazole] (20 µM) | 1 |
| CN1CCN(c2c(F)cc3c(=O)c(C(=O)O)cn4c3c2OCN4C)CC1 [Marbofloxacin] (20 µM) | 0.616 (active) |
| O=C(O)c1cc(=O)[nH]c(=O)[nH]1 [Orotic acid] (20 µM) | 0.995 |
| c1ccc2c(c1)Cc1ccccc1-2 [Fluorene] (20 µM) | 1.05 |
| Oc1c(Br)cc(Br)c2cccnc12 [Broxyquinoline] (20 µM) | 1.03 |
| CCC[C@@H]1C[C@@H](C(=O)N[C@@H]([C@H]2O[C@H](SC)[C@H](O)[C@@H](O)[C@H]2O)[C@H](C)Cl)N(C)C1 [Clindamycin hydrochloride] (20 µM) | 0.4 |
| COC(=O)Nc1nc2cc(Sc3ccccc3)ccc2[nH]1 [Fenbendazole] (20 µM) | 1.05 |
| CN(c1nccc(=O)[nH]1)C1CCN(c2nc3ccccc3n2Cc2ccc(F)cc2)CC1 [Mizolastine] (20 µM) | 0.986 |
| CC[N+](C)(C)c1cccc(O)c1 [Edrophonium chloride] (20 µM) | 1.01 |
| CC[C@@H]([C@H](C)O)n1ncn(-c2ccc(N3CCN(c4ccc(OC[C@@H]5CO[C@@](Cn6cncn6)(c6ccc(F)cc6F)C5)cc4)CC3)cc2)c1=O [Posaconazole hydrate] (20 µM) | 1.04 |
| COCC1=C(C(=O)OC(C)OC(=O)OC(C)C)N2C(=O)[C@@H](NC(=O)/C(=N\OC)c3csc(N)n3)[C@H]2SC1 (stereo partly specified) [Cefpodoxime proxetil] (20 µM) | 0.972 |
| O=c1n(CCCN2CCN(c3cccc(Cl)c3)CC2)nc2ccccn12 [Trazodone hydrochloride] (20 µM) | 1.01 |
